In PubChem BioAssay AID1259422 (The Scripps Research Institute Molecular Screening Center, 2018):
In all, about 640,000 compounds went through this assay and about 9,300 (1.5%) were called active. The full list was thinned out, with actives kept by preference. Values without a mark were called inactive. No stated cut-off is given here; in the data, active means inhibition above about 32%; inactive means the rest.

Assay: TEAD-YAP interaction inhibition, primary screen, TEAD-YAP interaction inhibitor project, luminescence, HEK-TIYL cells (AID 1259422);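 further: 0% = median of test compound wells and 100% = reference inhibitor wells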
Details: TEAD-Gal4/YAP UAS-luciferase luminescence, at 9.12 µM, stronger effect = higher value

Structure (SMILES) | inhibition
CNC(=O)c1ccccc1Nc1cc(NC(=O)Cc2ccc(F)c(F)c2)ncc1C(F)(F)F | 65.4% (active)
O=C(COc1ccc([N+](=O)[O-])cc1)Nc1ccc2oc(-c3cccc(F)c3)nc2c1 | -7.11%
Cc1ccc2nc(-c3cc(NC(=O)c4ccccc4C)ccc3Cl)oc2c1 | -11.2%
COc1ccc(N2Cc3cccc(C(=O)NCC(OC)OC)c3C2=O)cc1 | -8.73%
NC(=O)c1c(NC(=O)Cc2ccccc2)sc2c1CCCCC2 | -7.09%
Cc1c(/C=N/NC(N)=S)c2ccccc2n1C | -7.34%
Cc1ccc(-n2ncc3c(NCc4ccco4)ncnc32)cc1 | -76.8%
COc1ccc(CC(=O)Nc2ccc(-c3cn4c(C)csc4n3)cc2)cc1 | -12.5%
O=c1c2ccccc2ncn1CCCCOc1ccccc1F | 5.72%
CCOC(=O)N1CCN(S(=O)(=O)c2ccc(C(=O)Nc3ccc(F)cc3F)cc2)CC1 | 58.1% (active)
COC(=O)C(NNc1ccccc1C)(NC(=O)c1ccc(Cl)cc1)C(F)(F)F (configuration not stated) | -4.69%
COc1ccc(-c2nc(NCCOc3ccccc3)nc(OC)n2)cc1 | -21.8%
O=C(N/N=C/c1ccc(O)cc1)c1ccc(N2Cc3ccccc3C2)cc1 | -17%
Cc1ccc(C(c2cc(Cl)c3cccnc3c2O)N2CCN(c3ccccn3)CC2)cc1 (configuration not stated) | 38% (active)
CCc1ccc(NC(=O)CSC2=C(C#N)C(c3ccco3)C(C(=O)Nc3ccc(Cl)cc3)=C(C)N2)cc1 (configuration not stated) | 26.3%
Cc1nc2ccccn2c1C(=O)NCc1ccc(Oc2ccccc2)cc1 | 62.4% (active)
C=CCSc1nnc2c3ccccc3n(CCc3ccccc3)c2n1 | 41.4% (active)
COc1ccc(C2=NOC(C(=O)NCc3ccco3)C2)cc1OC (configuration not stated) | 46.8% (active)
Cc1cc2nc3[nH]c4ccccc4c3nc2cc1C | -33%
CCNC(=O)C1CCN(c2nc(C)cc(C)n2)CC1 | -5.09%
OCCNc1ncnc2nc(-c3ccccc3)[nH]c12 | 6.88%
CC(=O)Oc1cccc(C(=O)Nc2ccc(C)c(C)c2)c1 | 62.5% (active)
Cc1cc(=O)oc2c(OC(=O)c3cc4ccccc4o3)c(OC(=O)c3cc4ccccc4o3)ccc12 | -3.97%

Structure (SMILES) | inhibition
CCNC(=O)CCc1nc(-c2cccc(C)c2)no1 | -13.2%
COc1ccc(C(=O)N/N=C/c2c(O)ccc3ccccc23)cc1 | 58.3% (active)
COc1ccccc1N1CCN(C(=O)CSc2nc3ccsc3c(=O)n2-c2ccccc2)CC1 | 1.01%
COc1ccc(-c2cnnc(N(C)CCC3CCOCC3)n2)cc1 | -22.1%
CC(C)n1c(C2COc3ccccc3O2)nc2ncc(-c3ccncc3)cc21 (configuration not stated) | 33% (active)
CC1CN(Cc2cccc3ncccc23)Cc2ccccc2O1 (configuration not stated) | -3.29%
Cc1nn2c(NCc3ccncc3)c3c(nc2c1-c1ccccc1)CCC3 | -22.7%
CCOC(=O)c1ccc(NC(=O)c2ccc(S(=O)(=O)N3CCN(C(=O)OCC)CC3)cc2)cc1 | -0.65%
COCCC(=O)NC(C)c1nnc2n1CCN(Cc1ccc(C)cc1)CC2 (configuration not stated) | 10.5%
CC(C)(C)NCCOc1ccccc1F | 14.1%
Cc1cc(C(=O)N(Cc2ccccn2)c2nc3ccccc3s2)on1 | 69.7% (active)
CCN(CC)C(=O)CSc1nc2ccsc2c(=O)n1CCc1ccccc1 | 16.3%
O=C(c1cc2ccccc2oc1=O)N(Cc1ccccc1)c1cccc([N+](=O)[O-])c1 | 0.25%
CCOc1ccc(C(=O)CCC(=O)OCC(=O)c2ccc3c(c2)OCCO3)cc1 | 5.42%
O=C(NCc1ccc2c(c1)OCO2)c1cccnc1SCc1cccc(Br)c1 | 10.6%
COc1ccc(Nc2nc3nonc3nc2Nc2ccc(OC)cc2OC)c(OC)c1 | -7.35%
Cc1ccccc1NC(=O)CCC(=O)OCC(=O)c1ccc([N+](=O)[O-])cc1 | 7.47%
O=C(NCc1ccccc1)c1csc(Nc2ncccn2)n1 | 5.56%
Oc1ccccc1-c1nc2cnccn2c1NCc1ccccc1 | -6.9%
Cn1c(/N=C/c2nc(-c3cccc4ccccc34)oc2O)nc2ccccc21 | -6.43%
CC[N+]1=C(C)C(C)(C)c2cc(-c3ccccc3)ccc21 | 25.8%
CSCCOC(=O)c1[nH]c2c(c1C)C(=O)CC(c1cccs1)C2 (configuration not stated) | 45.5% (active)
CCOc1ccc(Br)cc1S(=O)(=O)Nc1ccccc1C(=O)O | 3.25%

Structure (SMILES) | inhibition
O=C1NC2(CCN(C(=O)C3CCN3C3CCCCC3)CC2)Nc2ccccc21 (configuration not stated) | 7.24%
Cc1ccc(S(=O)(=O)N2CCCCC2CCNC(=O)C(=O)NCCO)cc1 (configuration not stated) | -1.73%
COc1cc(C(=O)Nc2cc(-c3nc4ccc(C)cc4o3)ccc2C)ccc1OCc1ccc(Cl)cc1 | -64.2%
CC1=CN2C(=O)NC(C(F)(F)F)(C(F)(F)F)N=C2S1 | -16.6%
COc1cc(Nc2cc(C(=O)NCc3nc4ccccc4[nH]3)ccn2)cc(OC)c1OC | 2.93%
CSCCC(=O)Nc1ccc(Cl)cc1 | 2.57%
Cc1ccc2cc(C#N)c(SCC(=O)N3CC(=O)Nc4ccccc43)nc2c1C | 63.3% (active)
Cc1[nH]ncc1-c1ccc2nc(NC(=O)C3COc4ccccc4C3)sc2c1 (configuration not stated) | 60.2% (active)
COc1ccc(NC(=O)c2sc3nc(-c4cccc([N+](=O)[O-])c4)cn3c2C)cc1 | 4.9%
CC1=C(C(=O)OCc2ccccc2)C(c2ccc3c(c2)OCO3)C2=C(CC(c3cccs3)CC2=O)N1 (configuration not stated) | -4.32%
O=C1c2ccccc2C(=O)N1c1cccc(Br)c1 | -1.81%
Cc1cccc(C)c1NS(=O)(=O)c1ccc2c(c1)oc(=O)n2C | -6.37%
N#CC(C#N)=Cc1ccc(N2CCN(Cc3ccccc3)CC2)c([N+](=O)[O-])c1 | 4.11%
COC(=O)C1=C(C)N(C)C(=O)/C1=C\c1cc(C)n(-c2ccc(Br)cc2)c1C | -6.34%
CCc1ccc(OCC(=O)NCc2ccncc2)c(Br)c1 | -4.34%
Cc1ccc(S(=O)(=O)n2nc(C#N)c(C#N)c2N)cc1 | -5.77%
CC(C)[C@@H](Cn1nnc2ccccc21)NC(=O)c1ccc(N2CCCCS2(=O)=O)cc1 | -3.11%
CCOC(=O)CSC1=C(C#N)C(c2ccccc2)CC(=O)N1 (configuration not stated) | 53.9% (active)
CCOC(=O)c1cccc(NC(=O)Cn2cc3c(n2)CCCCC3)c1 | 8.83%
S=c1[nH]c(-c2ccc(Cl)cc2)cn1-c1cccc(Cl)c1 | -6.64%
Cc1cccc(NC(=O)CC2SC(N)=NC2=O)c1C (configuration not stated) | 3.13%
